From PubChem
A selection: hits, their analogues and other compounds. The true share with any hit is near 1.5%.
AID504770: growth inhibition of E. coli YBA685, primary screen, V. cholerae RctB inhibitors; z-score (no concentration beside the values); 130,000 compounds, 0.27% hits; AID 504770, 2011; E. coli YBA685 rctB-dependent plasmid, OD600 growth, 3 h; hits give low values; in the data active = z-score below about -2, passing the limit was not always enough
Mtb MbtI inh: MbtI salicylate synthase inhibitors, primary screen, biochemical, fluorescence intensity; P9WFX0; purified MbtI enzyme, fluorescence intensity read-out; inhibition, % (no concentration beside the values); 100,000 compounds, 0.89% hits; AID 493033, 2011; in the data active = inhibition mostly above about 56%, no sharp cut-off; inactive = mostly below about 77%
Mtb MenB inh: M. tuberculosis MenB inhibitors, primary screen, biochemical, absorbance; AID 540299, 2011; inhibition, % (test concentration not listed); 1,4-dihydroxy-2-naphthoyl-CoA synthase (Mycobacterium tuberculosis (strain ATCC 25618 / …; MenB enzyme assay, absorbance read-out; 100,000 compounds, 0.43% hits; in the data active = inhibition above about 21%, passing the limit was not always enough
Target sequence (P9WNP5 whole entry, looked up): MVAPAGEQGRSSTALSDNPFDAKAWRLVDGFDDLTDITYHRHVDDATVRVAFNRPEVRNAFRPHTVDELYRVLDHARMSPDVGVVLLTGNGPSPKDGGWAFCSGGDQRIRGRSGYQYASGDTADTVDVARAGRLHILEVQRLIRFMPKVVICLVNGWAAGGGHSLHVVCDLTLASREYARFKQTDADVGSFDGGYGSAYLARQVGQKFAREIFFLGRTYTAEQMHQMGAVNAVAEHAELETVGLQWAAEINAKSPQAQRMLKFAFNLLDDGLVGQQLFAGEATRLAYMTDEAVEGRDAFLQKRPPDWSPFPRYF
Polio RdRp inh: poliovirus RdRp elongation inhibitors, primary screen, biochemical, fluorescence polarization, total intensity; Genome polyprotein (Poliovirus type 1 (strain Mahoney)), P03300; poliovirus polymerase elongation; hits give low values; % elongation, % (compound at 16.7 µg/mL); 150,000 compounds, 0.66% hits; in the data active = % elongation below about 90%
An asterisk follows results filed as active; i = inactive; nt = no result given; ! = not active in a repeat.

SMILES | AID504770 | Mtb MbtI inh | Mtb MenB inh | Polio RdRp inh
C=CCN1C(=O)/C(=C\c2ccc(O)c(Br)c2)C(=O)NC1=S | -0.25 | 14 | -48 | 100
O=C(COc1ccccc1)c1ccc(O)c(O)c1O | -1.8 | 94* | -21 | 101
CCOC(=O)c1sc2nc(C(F)(F)F)nn2c1C | -2.5* | nt | nt | nt
CN(C)CCC(=O)c1ccc(Br)cc1 | -0.8 | 69* | -6 | 102
CCc1ccc(CN2CCC(O)CC2)cc1 | -0.55 | -11 | 36* | 99
CC(C)Sc1n[nH]c(=S)s1 | -0.5 | 98* | -104 | 88*
NC(=S)Cc1nc2n(n1)Cc1ccccc1-2 | 1.8 | 77* | -16 | 83*
Cc1cc(=O)oc2cc(OCC(=O)O)ccc12 | 0.3 | 107 | -17 | 105
O=C1CNC(=O)c2c(nc3n2CCC3)N1 | 1.1 | 15 | 34* | 101
O=C(NCCc1ccccc1)C1CCC(=O)N1Cc1ccc(F)cc1 (configuration not stated) | 0.55 | -26 | -5 | 98
O=C(Oc1cccc(Cl)c1Cl)c1ccncc1 | -1.5 | -2 | 1 | 4.0*
c1cnc(Sc2ccc3ccccc3c2)nc1 | 0.15 | 1 | 10 | 102
CCOC(=O)c1c(NC(=O)CSc2nc(-c3ccc(OC)cc3)cc(C(F)(F)F)n2)sc(C)c1C | nt | nt | nt | 86*
N#CCOC(=O)c1cc(=O)c2ccccc2o1 | 0.25 | -13 | 2 | 74*
CSc1s[nH]c(=O)c1C#N | -1 | nt | 9 | 86*
CC(=NCCSCc1nc[nH]c1C)c1c(C)[nH]n(-c2nc3ccccc3s2)c1=O | -0.1 | 3 | -12 | 103
C=CCn1c(NC)nc2c1c(=O)[nH]c(=O)n2C | 2.2 | 1 | -30 | 104
CCN(CC)C(=O)c1sc2ncn(CC(=O)Nc3cccc(C(F)(F)F)c3)c(=O)c2c1C | 0.5 | -15 | -27 | 102
CCN(CC)C(=S)Nc1ccc2oc(N(C)C)nc2c1 | -0.5 | nt | -7 | 90*
Cc1cc(N2CCN(C)CC2)nc2ccc(NC(=O)C3CCC(C(C)(C)C)CC3)cc12 (configuration not stated) | 0.2 | -23 | -48 | 103
COC(=O)c1sc(NC(=O)COc2ccc(OC)cc2)c(C#N)c1C | -0.5 | nt | -20 | 83*
NC(=S)NC(=O)c1ccc(Cl)cc1 | -1.5 | 18 | -66 | 108
COC(=O)c1ccc(COC(=O)c2ccccc2C(F)(F)F)cc1 | 0.45 | 6 | nt | 102
O=C(Nc1ncc(C(O)(C(F)(F)F)C(F)(F)F)s1)c1ccccc1Cl | 0.4 | -10 | -22 | 105
O=C1c2ccccc2C(=O)c2c1ccc(O)c2O | 0.5 | 0 | 3 | 98
SMILES | AID504770 | Mtb MbtI inh | Mtb MenB inh | Polio RdRp inh
CCOc1ccc(/C=N/O)cc1 | 0.6 | 10 | 26* | 104
COc1ccc(C(=O)Nc2nc3c(s2)CCc2cc(OC)ccc2-3)cc1 | nt | nt | nt | 80*
CCOC(=O)c1ccccc1NC(=O)CCN1C(=O)c2ccccc2C1=O | 2 | -5 | -20 | 103
COc1ccc(NC(=O)N(CCN(C)C)Cc2cc3cc(OC)ccc3[nH]c2=O)cc1 | 0.05 | 80 | 34* | 103
Nc1sc2c(c1C(=O)Nc1cccc(Cl)c1)CCCCC2 | 0.05 | nt | -14 | 104
O=c1[nH]c(Nc2ccccc2)cc2ccccc12 | -0.7 | 65 | -17 | 76*
O=C1C=CC(=NS(=O)(=O)c2ccc(C(=O)O)cc2)C=C1 | -0.55 | 91* | 13 | 99
O=C(/C=C(\O)c1ccc(Cl)cc1)C(F)(F)F | -4.3* | 36 | 0 | 103
O=C(COC(=O)c1ccco1)NCC1CCCO1 (configuration not stated) | 0 | -3 | 35* | 99
Fc1ccc(-c2nc3n(n2)Cc2ccccc2-3)cc1 | -0.5 | -10 | -7 | 100
CCOC(=O)c1c(C)nn(-c2ncc(C(F)(F)F)cc2Cl)c1C | 0.3 | nt | nt | nt
O=c1c(=S)[nH]ccn1-c1ccccc1 | -0.6 | 93* | 1 | 100
Cc1ccc(-c2nc(SCC(=O)c3ccc(Cl)cc3)n[nH]2)cc1 | 1.9 | nt | nt | nt
Cc1c2cnn(-c3ccccc3)c(=O)c2c(C)n1CCCC(=O)Nc1cccc(F)c1 | nt | nt | nt | 82*
c1ccc(-c2csc(NC3CCCCC3)n2)cc1 | -0.45 | 79 | -50 | 84*
Nc1c2ccccc2nc2ccccc12 (tested in a mixture with another compound) | 0.1 | i | -4 | 100
O=c1[nH]nc(-c2nnc3n2-c2ccccc2SC3)c2ccccc12 | 0.3 | -8 | 8 | 104
Cc1nc2ccc(F)cc2c2c1COC2 | -0.8 | 16 | 11 | 99
NC(=S)Nc1ccc(C(=O)O)cc1 | 0.15 | 92 | -79 | 81*
CCCCNC(=O)CSc1nc(-c2ccc(OC)cc2)cc(C(F)(F)F)n1 | nt | nt | nt | 105
COC(=O)C(C#N)c1nc2ccccc2nc1Cl (configuration not stated) | -0.3 | 0 | -24 | 83*
CCCCCc1ccc(C(=O)CCN(C)C)cc1 | -0.8 | 73* | -2 | 103
COc1ccccc1NC(=O)c1ccc(C)cc1 | 2 | nt | nt | nt
CCC(=O)Nc1cccc2cccnc12 | 1.4 | 6 | -9 | 102
CCOC(=O)N1CCC(NC(=O)c2ccc(Cn3c(=O)[nH]c4cc(OCC)c(OCC)cc4c3=O)cc2)CC1 | 0.6 | 23 | -8 | 99
SMILES | AID504770 | Mtb MbtI inh | Mtb MenB inh | Polio RdRp inh
Cc1c(C(=O)N2CCCC2)oc2c1-c1nn(CC(=O)NCCCOC(C)C)cc1CC2 | nt | nt | nt | 47*
N#CC(C#N)=Cc1ccc(O)c(Cl)c1 | -0.8 | 61* | i | 100
COc1cc(-c2nnc(-c3ccc(N4CCOCC4)cc3)o2)cc(OC)c1OC | 0.2 | 90 | -6 | 101
CN(C)S(=O)(=O)N1CCC(C(=O)Nc2ccccc2)CC1 | -0.05 | -18 | -13 | 105
COc1cc(CN2CCc3nc(N4CCN(c5ccccn5)CC4)ncc3C2)cc(OC)c1OC | nt | nt | nt | 102
COC(=O)c1c(NC(=O)COc2ccc(Cl)cc2C)sc2c1CCCCC2 | nt | nt | nt | 85*
O=c1oc(Cl)c(Cl)c2ccccc12 | nt | 4 | -9 | 90*!
COc1ccc(NC(=O)c2c[nH]c(=O)n(-c3ccccc3)c2=O)cc1 | 2.6 | -3 | -5 | 102
CCN(Cc1ccc2c(c1)OCCO2)C(=S)NCc1ccco1 | -0.3 | 89* | -31 | 97
CC(C)C(=O)Nc1nnc(-c2ccccc2)s1 | 0.95 | nt | -7 | 87*
CN1C(=O)C(=C/C=C/c2ccccc2)C(=O)N(C)C1=O | 1.1 | 82* | -42 | 102
CNS(=O)(=O)c1cccc(C(=O)O)c1 | -1.4 | -14 | -49 | 99
N#Cc1c(-c2ccccc2)cc(-c2ccccc2)nc1SCC(O)CS(=O)(=O)Cc1ccc(Cl)cc1 (configuration not stated) | nt | nt | nt | 89*
NNc1nc(-c2ccccc2)c2ccccc2n1 | 1.2 | nt | nt | nt
Cc1ccc(OCCn2cc(C(=O)c3cccs3)c3ccccc32)cc1 | nt | nt | nt | 77*
COC(=O)CNC(=O)c1ccco1 | -1.5 | -9 | 5 | nt
C=C(C)Cn1c(CCCO)nc2ccccc21 | -0.05 | nt | nt | nt
